Measurements: PubChem BioAssay (NCI)
Several values for one entry are separate records, joined by “and”; a condition that tells them apart may be missing. Equal values may be shown once. Compounds without any hit were thinned out: in the full panel of roughly 83,000, 20% have a hit.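 The endpoint reported here, percent growth, reads 100 for growth as untreated, 0 for no net growth and -100 for all cells dead.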 Activity calls are given as the source filed them. How the source made its calls: active means growth percent below 10; inactive means the rest.

How the values were obtained:
Experiment in all cases: NCI-60 one-dose screen, 48 h (100 = growth as untreated, 0 = no growth, -100 = all killed)
Settings in all cases: 10 µM unless noted
DU-145 prostate = system: DU-145 prostate
K-562 leukemia = system: K-562 leukemia
MALME-3M melanoma = system: MALME-3M melanoma
MDA-MB-231 breast = system: MDA-MB-231 breast
RXF 393 renal = system: RXF 393 renal
SF-268 CNS = system: SF-268 CNS
SF-295 CNS = system: SF-295 CNS
SF-539 CNS = system: SF-539 CNS
UACC-257 melanoma = system: UACC-257 melanoma
M14 melanoma = system: M14 melanoma

Structure (SMILES)	growth (DU-145 prostate)	growth (K-562 leukemia)	growth (MALME-3M melanoma)	growth (MDA-MB-231 breast)	growth (RXF 393 renal)	growth (SF-268 CNS)	growth (SF-295 CNS)	growth (SF-539 CNS)	growth (UACC-257 melanoma)	growth (M14 melanoma)
O=C(O)/C=C/C=C/c1ccccc1	106% (inactive) and 109% (inactive)	114% (inactive) and 110% (inactive)	103% (inactive) and 114% (inactive)	101% (inactive) and 106% (inactive)	113% (inactive) and 120% (inactive)	101% (inactive)	105% (inactive) and 101% (inactive)	96.7% (inactive) and 98.6% (inactive)	102% (inactive) and 93.2% (inactive)	101% (inactive)
COc1cc([C@@H]2c3cc4c(cc3[C@H](O)[C@H]3COC(=O)[C@@H]23)OCO4)cc(OC)c1OC	27.1% (inactive) and -27.4% (active)	8.28% (active) and 25.4% (inactive)	7.77% (active) and 69.7% (inactive)	36.9% (inactive) and 17.5% (inactive)	39.6% (inactive) and 28.2% (inactive)	27.1% (inactive) and 24.4% (inactive)	34.1% (inactive) and -22.3% (active)	-30.4% (active) and -4.79% (active)	18.6% (inactive) and 57.2% (inactive)	9.16% (active) and -73.8% (active)
O=C1c2ccccc2C(c2ccccc2)C1c1ccccc1 (stereo not given)	104% (inactive)	77.2% (inactive)	99.5% (inactive)	89.1% (inactive)	102% (inactive)	97.9% (inactive)	94.8% (inactive)	101% (inactive)	96.3% (inactive)	97.7% (inactive)
CNc1ccc(Cl)cc1S(=O)(=O)c1ccccc1[N+](=O)[O-]	105% (inactive)	55.7% (inactive) and 73.3% (inactive)	78.2% (inactive) and 91.1% (inactive)	77.7% (inactive) and 97% (inactive)	25.1% (inactive) and 126% (inactive)	106% (inactive) and 90.6% (inactive)	108% (inactive) and 104% (inactive)	86.4% (inactive) and 98.3% (inactive)	75.7% (inactive) and 89.8% (inactive)	115% (inactive) and 83.4% (inactive)
COCCCNC1=C(C#N)C(=O)NC(c2cccs2)S1 (stereo not given)	107% (inactive)	153% (inactive)	104% (inactive)	106% (inactive)	96.9% (inactive)	104% (inactive)	96.4% (inactive)	85.2% (inactive)	111% (inactive)	110% (inactive)
O=C(NC(CSSCC(NC(=O)OCc1ccccc1)C(=O)O)C(=O)O)OCc1ccccc1 (stereo not given)	101% (inactive) and 118% (inactive)	84.7% (inactive) and 78.1% (inactive)	86.6% (inactive) and 104% (inactive)	90.5% (inactive) and 108% (inactive)	81% (inactive) and 113% (inactive)	92.4% (inactive) and 107% (inactive)	89.6% (inactive) and 103% (inactive)	93.7% (inactive) and 91.8% (inactive)	91.9% (inactive)	93.5% (inactive) and 88.9% (inactive)
Nc1c(S(=O)(=O)O)cc(Br)c2c1C(=O)c1ccccc1C2=O	106% (inactive) and 116% (inactive)	101% (inactive) and 96.6% (inactive)	97.6% (inactive) and 116% (inactive)	115% (inactive) and 107% (inactive)	111% (inactive) and 98.7% (inactive)	102% (inactive) and 106% (inactive)	104% (inactive) and 100% (inactive)	104% (inactive) and 101% (inactive)	83.3% (inactive)	117% (inactive) and 110% (inactive)
Nc1nc(=S)c2[nH]cnc2[nH]1	21.3% (inactive) and 21% (inactive)	9.77% (active) and -2.79% (active)	21.6% (inactive) and 35.7% (inactive)	32.9% (inactive) and 29.4% (inactive)	5.3% (active) and -2.73% (active)	17.8% (inactive) and 26.3% (inactive)	25.6% (inactive) and 19% (inactive)	7.88% (active)	41.4% (inactive) and 24.2% (inactive)	5.54% (active)
